In PubChem BioAssay (NCATS):
Records with an inconclusive call do not appear. A number with no mark means an inactive call. Calls of active or inactive are those of the source. The call rests on the fitted dose curve; in most records, active means well fitted activation curve with a large enough effect in the main read-out, with a control signal flat (not every such curve was filed as active); inconclusive means small, poorly fitted or top-dose-only effect, or effect the other way, or a change in a side signal; inactive means flat fitted curve, though single readings scatter.

The compounds below were run against 3',5'-cyclic-AMP phosphodiesterase 4B (Homo sapiens) (UniProt Q07343) (assay: qHTS Assay for Inhibitors of PDE-IV (AID 607; further: % of control where 0% means no effect)). Settings: HEK293 ACTOne CNG channel cells, membrane potential fluorescence; series mostly up to 22.9 µM; activation (PDE inhibition): at the top concentration.
3',5'-cyclic-AMP phosphodiesterase 4B (Homo sapiens), sequence (Q07343 whole entry, looked up): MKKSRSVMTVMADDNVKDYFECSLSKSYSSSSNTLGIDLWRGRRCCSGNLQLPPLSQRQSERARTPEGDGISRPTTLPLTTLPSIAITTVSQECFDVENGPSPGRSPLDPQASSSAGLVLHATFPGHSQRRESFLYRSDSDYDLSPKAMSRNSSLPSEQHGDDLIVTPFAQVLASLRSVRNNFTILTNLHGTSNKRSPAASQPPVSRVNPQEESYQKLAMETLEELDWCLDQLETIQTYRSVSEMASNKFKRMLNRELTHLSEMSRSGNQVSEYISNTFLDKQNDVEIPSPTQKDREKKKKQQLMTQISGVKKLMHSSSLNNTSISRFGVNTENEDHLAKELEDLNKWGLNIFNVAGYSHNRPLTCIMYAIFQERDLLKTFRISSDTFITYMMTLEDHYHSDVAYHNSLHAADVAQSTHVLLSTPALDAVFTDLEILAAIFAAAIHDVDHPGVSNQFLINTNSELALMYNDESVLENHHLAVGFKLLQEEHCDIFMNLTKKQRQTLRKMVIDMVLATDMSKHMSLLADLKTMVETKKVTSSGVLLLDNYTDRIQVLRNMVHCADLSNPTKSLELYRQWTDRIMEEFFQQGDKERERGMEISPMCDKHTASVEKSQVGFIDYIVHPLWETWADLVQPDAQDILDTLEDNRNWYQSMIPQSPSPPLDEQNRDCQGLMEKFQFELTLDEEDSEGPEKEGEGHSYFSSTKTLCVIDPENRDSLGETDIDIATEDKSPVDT
Procedure, shortened: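 Live HEK293 cells with a modified cyclic nucleotide-gated (CNG) channel report intracellular cAMP via membrane-potential dye fluorescence (ex 535/em 590 nm). Endogenous PDE-IV was targeted. Compounds were tested at up to 22.9 uM final; RO 20-1724 100 uM served as control.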

Compound	activation (PDE inhibition)	outcome
CN1CCC(OC(c2ccccc2)c2ccccc2)CC1	27.3%	
CC[C@H](c1ccc(O)cc1)[C@@H](CC)c1ccc(O)cc1	-16%	
CN1CCc2cccc3c2[C@H]1Cc1ccc(O)c(O)c1-3	7.59%	
COc1cc(N)c(Cl)cc1C(=O)NC1CCN(Cc2ccccc2)CC1	-1.86%	
COc1cc(C)nc(-n2nc(C)cc2OC)n1	3.45%	
CNCCc1ccccn1	-4.05%	
Cl/C(=C\n1cncn1)c1ccc(Cl)cc1Cl	-19.2%	
Cc1cc(-c2ccccc2)nnc1NCCN1CCOCC1	-0.386%	
COc1cc(C(=O)NCc2ccc(OCCN(C)C)cc2)cc(OC)c1OC	7.03%	
CC(C)(C)NC[C@H](O)COc1nsnc1N1CCOCC1		inactive
COc1cc(NS(=O)(=O)c2ccc(N)cc2)ncn1	10.3%	
NS(=O)(=O)c1cc(C(=O)O)cc(N2CCCC2)c1Oc1ccccc1	-1.27%	
O=C1C(=O)c2ccccc2C(O)=C1C1CCC(c2ccc(Cl)cc2)CC1 (stereo unspecified)	-7.03%	
O=C1C(CCS(=O)c2ccccc2)C(=O)N(c2ccccc2)N1c1ccccc1 (stereo unspecified)	5.15%	
O=C(O)CCC(=O)Nc1ccc(S(=O)(=O)Nc2nccs2)cc1	0.308%	
NC(N)=NCc1cccc(I)c1	-2.67%	
CCc1oc2ccccc2c1C(=O)c1cc(Br)c(O)c(Br)c1	14.1%	
CCCc1ncc(C[n+]2ccccc2C)c(N)n1	-1.42%	
COc1ccc(C(=O)c2ccccc2O)c(O)c1	17.2%	
NS(=O)(=O)Cc1noc2ccccc12	-7.77%	
CCN(CC)CCNC(=O)c1cc(Br)c(N)cc1OC	2.03%	
Nc1ccc(S(=O)(=O)Nc2cnc3ccccc3n2)cc1		inactive
CCCCNc1ccc(C(=O)OCCOCCOCCOCCOCCOCCOCCOCCOCCOC)cc1	20.5%	
CN=C(N)NCCC[C@H](N)C(=O)O	-2.7%	
CCc1cc(Cl)c(OC)c(C(=O)NC[C@@H]2CCCN2CC)c1O	28.7%	
CN(C)CCC[C@@]1(c2ccc(F)cc2)OCc2cc(C#N)ccc21		inactive
